{
  "source": "PubChem BioAssay (Tox21)",
  "note": "A number with no mark means an inactive call. Where a call stands in place of a potency, no number is given. Calls of active or inactive are those of the source. Calls follow the shape of the full dose curve.",
  "data": [
    {"assay": "G protein-coupled receptor (GPCR) small molecule agonists, calcium flux assay: HEK293 wild type cell line counter screen (AID 1920065)", "details": "HEK293 WT calcium flux, fluorescence, agonist mode; series mostly up to 57.6 µM", "description": "U.S. Tox21 Program National Center for Advancing Translational Sciences [NCATS] Division of Preclinical Innovation [DPI] U.S. Environmental Protection Agency [EPA] National Institutes of Environmental Health Sciences [NIEHS] National Toxicology Program [NTP] U.S. Food and Drug Administration [FDA] Assay overview: The increased intracellular calcium release that occurred upon G protein-coupled receptor (GPCR) activation led to the frequent use of calcium flux assays to detect GPCR activation. For the purpose of studying and screening compounds that may activate GPCR, receptor-overexpressing models were typically generated using Hek293 wild-type (WT) cells. In order to eliminate the compounds that may have induced calcium release for non-specific activation, a counter-assay utilizing calcium flux on Hek293 WT cells was performed. The data were formulated in order to serve as a control for any calcium flux detection utilizing Hek293 cells with either GPCR overexpression or gene modification. The procurement of Hek293 WT cells from ATCC. Fluorescence intensity can be utilized to determine the activation of the compound in a calcium flux assay. As a counter control, this cell line was utilized to screen the Tox21 10K compound library.\nAssay Protocol Summary: Hek293 cells were dispensed at 1500cells/4uL/well in 1536-well black wall/clear bottom plates using a multidrop dispenser. After the assay plates were incubated at a 37 C/5% CO2 incubator for 18 hours, 4 uL of Calcium Dye Solution was added to each well. The plates were incubated at 37 C for 1 hour. For agonist mode, 23 nL of compounds dissolved in DMSO, positive control (ATP) or DMSO only was transferred to the assay plate by a pin tool station. The fluorescence intensity in the plates was measured using FDSS 7000EX kinetic plate reader with a filter set of Ex/Em=480/540 for 3 min at 1 sec intervals. Each test compound was measured at 15 concentrations and in triplicates.", "values": [
      {"smiles": "CCCCNCCCC", "Potency": "inactive"},
      {"smiles": "CCCNC(C)C(=O)Nc1c(C)csc1C(=O)OC", "note": "(stereo not given)", "Potency": "inactive"},
      {"smiles": "CC/C=C\\CCOC(C)OCC", "note": "(stereo not given)", "Potency": "inactive"},
      {"smiles": "O=S(=O)(O)c1ccccc1/C=C/c1ccc(-c2ccc(/C=C/c3ccccc3S(=O)(=O)O)cc2)cc1", "Potency": "inactive"},
      {"smiles": "COC(=O)C1=C(C)NC(C)=C(C(=O)OCC(C)=O)C1c1ccccc1[N+](=O)[O-]", "note": "(stereo not given)", "Potency": "inactive"},
      {"smiles": "CCCCCCCC/C=C\\CCCCCCCCO", "Potency": "inactive"},
      {"smiles": "Oc1ccc(Cc2ccccc2)cc1", "Potency": "inactive"},
      {"smiles": "CO/N=C(/C(=O)N[C@@H]1C(=O)N2C(C(=O)OCOC(=O)C(C)(C)C)=C(C)CS[C@H]12)c1csc(N)n1", "Potency": "inactive"},
      {"smiles": "COc1cc(OC)c2ccc(=O)oc2c1", "Potency": "inactive"},
      {"smiles": "CNCCC(Oc1ccc(C(F)(F)F)cc1)c1ccccc1", "note": "(stereo not given)", "Potency": "inactive"},
      {"smiles": "C=CCOCC(O)CCl", "note": "(stereo not given)", "Potency": "inactive"},
      {"smiles": "COc1cc(C(C)C)c2c(c1)S(=O)(=O)N(COc1cc(=O)n3cccc(OCCN4CCCCC4)c3n1)C2=O", "activation": "1.49% [at 11.8 µM]"},
      {"smiles": "NCc1ccccc1", "Potency": "inactive"},
      {"smiles": "CCCCN(CCC(=O)OCC)C(C)=O", "Potency": "inactive"},
      {"smiles": "N=C(N)S(=O)O", "Potency": "inactive"},
      {"smiles": "O=C(O)O", "activation": "-0.66% [at 5.23 µM]"},
      {"smiles": "CC1(C)CCC[C@]2(C)[C@H]3CC(=O)O[C@]3(C)CC[C@@H]12", "Potency": "inactive"},
      {"smiles": "CCOC(=O)COc1ccc2c(C)c(CCN(CC)CC)c(=O)oc2c1Cl", "Potency": "inactive"},
      {"smiles": "N#Cc1ccc(C(c2ccc(C#N)cc2)n2cncn2)cc1", "Potency": "inactive"},
      {"smiles": "CCCCCOC(=O)c1ccc(O)cc1", "Potency": "inactive"},
      {"smiles": "CCOC(=O)c1ccccc1OC", "Potency": "inactive"},
      {"smiles": "OCCc1ccncc1", "Potency": "inactive"},
      {"smiles": "CN1C(C(=O)Nc2ccccn2)=C(O)c2sccc2S1(=O)=O", "Potency": "inactive"},
      {"smiles": "O=Cc1cc(O)ccc1Br", "Potency": "inactive"},
      {"smiles": "CC(C)(C)C(O)/C=C/c1ccc2c(c1)OCO2", "note": "(stereo not given)", "Potency": "inactive"},
      {"smiles": "COC(=O)[C@@H](N)Cc1ccc(O)c(O)c1", "Potency": "inactive"},
      {"smiles": "COc1cc2ncnc(Nc3cccc(Cl)c3)c2cc1OC", "activation": "-0.385% [at 11.8 µM]"},
      {"smiles": "COCCc1ccc(OCC2CO2)cc1", "note": "(stereo not given)", "Potency": "inactive"},
      {"smiles": "FB(F)F", "Potency": "inactive"},
      {"smiles": "Cc1nn(C)c(Oc2ccccc2)c1/C=N/OCc1ccc(C(=O)OC(C)(C)C)cc1", "Potency": "inactive"},
      {"smiles": "Cc1c2ccccc2c(C)c2c1ccc1ccccc12", "Potency": "inactive"},
      {"smiles": "O=C1NCCN1CCN1CCC(c2cn(-c3ccc(F)cc3)c3ccc(Cl)cc23)CC1", "Potency": "inactive"},
      {"smiles": "C[C@H](CCC(=O)O)[C@H]1CC[C@H]2[C@@H]3[C@H](O)C[C@@H]4C[C@H](O)CC[C@]4(C)[C@H]3CC[C@]12C", "Potency": "inactive"},
      {"smiles": "C#C[C@]1(O)CC[C@H]2[C@@H]3[C@H](C)CC4=C(CCC(=O)C4)[C@H]3CC[C@@]21C", "Potency": "inactive"},
      {"smiles": "CCC(=O)OCCOc1ccccc1", "Potency": "inactive"},
      {"smiles": "Cc1cc(C2CCCCC2)n(O)c(=O)c1", "Potency": "inactive"},
      {"smiles": "c1ccc(-c2ccccc2-c2ccccc2)cc1", "Potency": "inactive"},
      {"smiles": "COc1cc(Cl)ccc1Oc1ccc(Cl)cc1Cl", "Potency": "inactive"},
      {"smiles": "O=c1cc(-c2ccc(O)cc2)oc2cc(O)cc(O)c12", "Potency": "inactive"},
      {"smiles": "C/C(CC(C)C)=N\\O", "Potency": "inactive"}
    ]}
  ]
}
